# Experimental data: PubChem BioAssay (NCATS)
# “And” between values parts separate entries of the source, which are not always exact repeats. Equal entries are not always repeated. Results filed as inconclusive are left out. More than one record can exist for a structure, and the calls need not agree. The source made the active and inactive calls. Calls follow the shape of the dose curve; as a rule, active = well fitted cell-killing curve with a large enough effect; inconclusive = small, poorly fitted or top-dose-only effect; inactive = flat fitted curve, though single readings scatter.
# Assay: Cellular viability qHTS for adrenocortical cancer (ACC) cell line NCI-H295R (AID 1963990); also: nearly all actives have a fitted effect of over 60% in size
# Conditions: CellTiter-Glo ATP luminescence, 48 h; series mostly up to 46.1 µM; activity change, negative = viability loss: at the top concentration
# Description: PI: Naris Nilubol, MD Surgical Oncology Program, National Cancer Institute (NCI) National Institute of Health (NIH), Bethesda, Maryland Adrenocortical cancer (ACC) is a rare malignancy with poor survival outcomes and few treatment options. Currently, mitotane is the only FDA-approved therapy for ACC. Although adjuvant radiation therapy is rarely utilized, it has the potential to improve survival in select cases. Through a quantitative high-throughput drug screen (qHTS), we identified auranofin (AF), a thioredoxin reductase (TXNRD) inhibitor, as a promising candidate drug. This study aims to evaluate whether AF can enhance the efficacy of radiation therapy in the treatment of ACC. Two human ACC cell lines, SW-13 and NCI-H295R, were screened using the National Center for Advancing Translational Sciences (NCATS) Pharmaceutical Collection (NPC) and the Mechanism Interrogation PlatE (MIPE) library (~4,991 compounds). CellTiter-Glo (Cat # G7570, Promega, Madison, WI) was utilized to measure cell viability. Described herein are the results of the corresponding viability assay.
# PROTOCOL TABLE (as described by Inglese J, Shamu CE and Guy RK. 2007) SEQUENCE No. (e.g., 1, 2, 3, etc.); […] (e.g., Cells, Incubation, Reagent, etc.); VALUE; DESCRIPTION. 1; Cells; 5 uL; white, solid-bottom, 1536-well tissue-culture treated plates. 2; Time; overnight culture at 37C with 5% CO2. 3; Compounds and control; 23 nL; Kalypsis pin tool (Wako USA) equipped with a 1536-well pin head to transfer to the assay plates. 4; Time; 48 hours; 37C with 5% CO2. 5; Reagent; 4 uL; CellTiter-Glo luminescent substrate mix. 6; Time; 20 min at room temperature. 7; Detection; Luminescence; ViewLux plate reader NOTES (numbers refer to Sequence numbers above) 1. NCI-H295R cells were harvested from a T175 flask and resuspended in ITS-supplemented DMEM serum-free medium at a concentration of 300 000 cells/mL. Then 5 uL of resuspended cells were dispensed into each well of white, solid-bottom, 1536-well tissue-culture-treated plates using a multidrop combi dispenser. The plates were covered with stainless steel gasket lids. 2-3. The plates were cultured overnight at 37C with 5% CO2. Twenty-three nL of compounds (eight selected concentrations from the NPC / MIPE) or positive control (10 mM stock of bortezomib) in DMSO was transferred to each well of the assay plate using a pin tool (Kalypsys, San Diego, CA, USA). The final concentration of the compounds in the 5 uL assay volume ranged from 0.5 nM to 46 uM. 4-6. After 48 hours of incubation at 37C and 5% CO2, 4 uL of CellTilter-Glo luminescent substrate mix (Promega, Madison, WI, USA) was added to each well. Then the plates were incubated for 20 minutes at room temperature. 7. After incubation, luminescence was measured using a ViewLux plate reader (PerkinElmer, Waltham, MA, USA) with a clear filter was used to measure the number of metabolically competent cells. To determine compound activity in the qHTS assay, the titration-response data for each sample was plotted and modeled by a four-parameter logistic fit yielding IC50 and efficacy (maximal response) values. Raw plate reads for each titration point were normalized relative to positive control ([…], 100% inhibition) and DMSO-only wells (basal, 0%). REFERENCES: Inglese J, Shamu CE and Guy RK, Reporting data from high throughput screening of small molecule libraries, Nature Chemical Biology, 2007, 3(8): 438-441. doi.org/10.1038/nchembio0807-438.
SMILES,"activity change, negative = viability loss",Potency
CCCCCCCCCCCCCCCCCC(=O)O,-1.11% (inactive),–
CC(C)[C@](O)(c1ccc2cc(OC(F)F)c(OC(F)F)cc2c1)c1cn[nH]n1,–,25.1 µM (active)
N[C@@]1(C(=O)O)CS(=O)(=O)[C@H]2[C@H](C(=O)O)[C@H]21,10.5% (inactive),–
NC(=Nc1ccccc1)Nc1ccccc1,-23.8% (inactive),–
C[C@@H]1C(=O)OC2[C@H](O)[C@]34[C@H]5C[C@@H](C(C)(C)C)[C@]36[C@@H](OC(=O)[C@@H]6O)O[C@@]4(C(=O)O5)[C@]21O (stereo not given in full),6.01% (inactive),–
NS(=O)(=O)c1ccc(NC(=S)N2CCN(C/C=C/c3ccccc3)CC2)cc1,-27.8% (inactive),–
Cc1ncc([N+](=O)[O-])n1C,-1.09% (inactive),–
C[C@@H]1O[C@@H](O[C@@H]2\C=C/C=C\C=C/C=C\C[C@H](C)OC(=O)/C=C\[C@H]3O[C@@H]3C[C@H](O)C[C@]3(O)C[C@@H](O)[C@@H](C(=O)O)[C@H](C2)O3)[C@H](O)[C@H](N)[C@@H]1O,4.02% (inactive),–
CNC(=O)c1ccc2cc(C3(O)CCn4cncc43)ccc2c1 (stereo not given),-12.2% (inactive),–
CCC[C@H](NC(=O)[C@@H]1[C@H]2CCC[C@H]2CN1C(=O)[C@@H](NC(=O)[C@@H](NC(=O)c1cnccn1)C1CCCCC1)C(C)(C)C)C(=O)C(=O)NC1CC1,-19.8% (inactive),–
CN1CCN(N)CC1,0.675% (inactive),–
CC[C@@]1(O)C(=O)OCc2c1cc1n(c2=O)Cc2cc3cc(O)ccc3nc2-1,–,1.58 µM (active)
NCCC(O)(P(=O)(O)O)P(=O)(O)O,0.809% (inactive),–
C[C@]12CCC(=O)C=C1CC[C@@H]1[C@@H]2CC[C@@]2(C)[C@H]1CC[C@]2(O)C(=O)CO,-18.4% (inactive),–
C=CC(=O)Nc1cc2c(Nc3ccc(F)c(Cl)c3)ncnc2cc1C#CC(C)(C)N1CCN(C)CC1,–,3.16 µM (active)
O=C(O)COC(=O)Cc1ccccc1Nc1c(Cl)cccc1Cl,-26% (inactive),–
CCC(C)(C)C(=O)O[C@H]1C[C@@H](C)C=C2C=C[C@H](C)[C@H](CC[C@@H]3C[C@@H](O)CC(=O)O3)[C@H]21,–,inactive and 17.8 µM (active)
O=C(O)CCc1nc(-c2ccccc2)c(-c2ccccc2)o1,-5.77% (inactive),–
NC(=O)c1cnc2[nH]ccc2c1NC1C2CC3C[C@H]1CC(O)(C3)C2 (stereo not given in full),20.5% (inactive),–
CC(/C=C/[C@@H]1C[C@]1(C)c1ccc2c(c1)C(C)(C)CCC2(C)C)=C\C(=O)O,-9.28% (inactive),–

SMILES,"activity change, negative = viability loss",Potency
COc1ccccc1O,–,28.2 µM (active)
COc1cc2ncnc(Oc3cccc(NC(=O)Nc4cc(C(C)(C)C(F)(F)F)on4)c3)c2cc1OC,-20.9% (inactive),–
CCOc1ccc(NS(=O)(=O)c2ccc(N)cc2)nn1,-5.01% (inactive),–
CNC[C@H](O)c1ccc(O)c(O)c1,–,inactive
COc1ccc2cc([C@H](C)C(=O)O)ccc2c1,–,inactive
CC(=O)Oc1ccc(C)cc1,-9.29% (inactive),–
CCN1/C(=C/C=C/c2sc3ccccc3[n+]2CC)Sc2ccccc21,–,10 µM (active)
O=c1cc(N2CCOCC2)oc2c(-c3ccccc3)cccc12,-35.7% (inactive),–
CCOc1cc(C(=O)N2CCC(N3CCN(C)CC3)CC2)ccc1Nc1ncc2c(n1)N(C1CCCC1)c1ccccc1C(=O)N2C,–,17.8 µM (active)
CC(=O)NCCCS(=O)(=O)O,0.0083% [at 20 µM] (inactive),–
CN(C)[C@@H]1C(=O)C(C(N)=O)=C(O)[C@@]2(O)C(=O)C3=C(O)c4c(O)ccc(Cl)c4[C@@H](O)[C@H]3C[C@@H]12,-8.54% (inactive),–
CCOC(=O)OC(C)OC1=C(C(=O)Nc2ccccn2)N(C)S(=O)(=O)c2ccccc21 (stereo not given),1.56% (inactive),–
Cc1nc2n(c(=O)c1CCN1CCC(c3noc4cc(F)ccc34)CC1)CCC[C@H]2O,-26.3% [at 20 µM] (inactive),–
CC(NN)c1ccccc1 (stereo not given),-14.6% [at 20 µM] (inactive),–
COC(=O)c1cccnc1,-1.1% (inactive),–
Nc1c(NC/C=C\COc2cc(CN3CCCCC3)ccn2)c(=O)c1=O,9.39% [at 20 µM] (inactive),–
CN1C(C(=O)Nc2ccccn2)=C(O)c2ccccc2S1(=O)=O,–,inactive
CCN(CC)CCc1nc(-c2ccccc2)no1,-3.49% (inactive),–
Cc1cnc(C(=O)NCCc2ccc(S(=O)(=O)NC(=O)NC3CCCCC3)cc2)cn1,–,inactive
CCCOc1ccc2c(c1)CC[C@@H]1[C@@H]2CC[C@]2(C)C(OC)CC[C@@H]12 (stereo not given in full),1.04% (inactive),–
